According to PubChem BioAssay (Tox21):
Active and inactive are the calls of the source. Unless noted, the call rests on the fitted dose curve; in most records, active means well fitted curve in the direction sought with a large enough effect in the repeat runs; inconclusive means weak or mixed curves; inactive means no such curve, though single readings can be large; an effect the other way counts as inactive or inconclusive.

Assays:
[1] = qHTS assay to identify small molecule antagonists of the thyroid receptor (TR) signaling pathway - cell viability counter screen (AID 743064); further: nearly all actives have a fitted effect of over 50% in size; further: potency means the concentration at half of the fitted maximal effect
Outline: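 Plate GH3.TRE-Luc cells; incubate 4 h at 37 °C; add compound, then T3 to 1 nM final; incubate 23.5 h; add CellTiter-Fluor; incubate 30 min at 37 °C, 5% CO2; read fluorescence.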

[2] = target: Estrogen receptor (Homo sapiens) (UniProt P03372); test: qHTS assay to identify small molecule antagonists of the estrogen receptor alpha (ER-alpha) signaling pathway (AID 743069; active means well fitted curve in the direction sought with a large enough effect in the signal ratio in the repeat runs, not every such curve was filed as active; inconclusive means weak or mixed curves, or effect the other way; inactive means no such curve, though single readings can be large or run the other way; the % refers to the signal ratio; further: potency means the concentration at half of the fitted maximal effect)
Sequence of Estrogen receptor (Homo sapiens) (P03372 whole entry, looked up): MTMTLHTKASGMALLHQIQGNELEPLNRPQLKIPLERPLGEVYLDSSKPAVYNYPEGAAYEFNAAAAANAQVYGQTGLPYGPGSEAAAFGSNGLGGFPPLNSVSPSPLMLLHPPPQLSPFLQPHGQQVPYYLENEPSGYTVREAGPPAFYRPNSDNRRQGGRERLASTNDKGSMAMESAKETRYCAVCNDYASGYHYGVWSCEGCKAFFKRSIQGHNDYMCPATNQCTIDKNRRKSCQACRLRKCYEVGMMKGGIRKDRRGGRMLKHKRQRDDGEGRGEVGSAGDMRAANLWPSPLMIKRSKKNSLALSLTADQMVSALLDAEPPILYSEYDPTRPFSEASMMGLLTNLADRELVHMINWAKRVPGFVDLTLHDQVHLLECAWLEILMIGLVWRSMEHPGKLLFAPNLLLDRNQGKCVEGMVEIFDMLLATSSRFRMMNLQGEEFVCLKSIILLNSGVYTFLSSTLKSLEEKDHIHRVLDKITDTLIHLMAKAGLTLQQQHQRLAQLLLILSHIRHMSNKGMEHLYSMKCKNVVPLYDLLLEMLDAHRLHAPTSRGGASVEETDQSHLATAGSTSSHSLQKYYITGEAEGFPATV
Outline: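 Beta-lactamase FRET fluorescence is read after 2 hr at room temperature with LiveBLAzer B/G substrate. Before that, ER-alpha-bla HEK293 cells sit 4 hr after plating, then receive compound plus 17beta-estradiol and incubate 18 hr at 37C.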

[3] = qHTS assay to identify small molecule antagonists of the estrogen receptor alpha (ER-alpha) signaling pathway - cell viability counter screen (AID 743074; calls by dose curve;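 further: HEK293 cells carrying ER-alpha-UAS-bla reporter stimulated with 17beta-estradiol; nearly all actives have a fitted effect of over 45% in size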)
[4] = target: Estrogen receptor (Homo sapiens) (UniProt P03372); test: qHTS assay to identify small molecule agonists of the estrogen receptor alpha (ER-alpha) signaling pathway (AID 743075; calls by dose curve;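 further: HEK293 GripTite cells with ER-alpha and UAS-driven beta-lactamase reporter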)
[5] = target: Estrogen receptor (Homo sapiens) (UniProt P03372); test: qHTS assay to identify small molecule agonists of the estrogen receptor alpha (ER-alpha) signaling pathway using the BG1 cell line (AID 743079); further: nearly all actives have a fitted effect of over 20% in size; further: potency means the concentration at half of the fitted maximal effect
[6] = qHTS assay to identify small molecule antagonists of the estrogen receptor alpha (ER-alpha) signaling pathway using the BG1 cell line - cell viability counter screen (AID 743081);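 further: compound given together with 17beta-estradiol as the ER stimulus; series mostly up to about 70 µM; nearly all actives have a fitted effect of over 45% in size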
Aromatase (Homo sapiens) = Aromatase (Homo sapiens) (UniProt P11511); test: qHTS assay to identify aromatase inhibitors (AID 743083); further: nearly all actives have a fitted effect of over 55% in size; further: potency means the concentration at half of the fitted maximal effect
Sequence of Aromatase (Homo sapiens) (P11511 whole entry, looked up): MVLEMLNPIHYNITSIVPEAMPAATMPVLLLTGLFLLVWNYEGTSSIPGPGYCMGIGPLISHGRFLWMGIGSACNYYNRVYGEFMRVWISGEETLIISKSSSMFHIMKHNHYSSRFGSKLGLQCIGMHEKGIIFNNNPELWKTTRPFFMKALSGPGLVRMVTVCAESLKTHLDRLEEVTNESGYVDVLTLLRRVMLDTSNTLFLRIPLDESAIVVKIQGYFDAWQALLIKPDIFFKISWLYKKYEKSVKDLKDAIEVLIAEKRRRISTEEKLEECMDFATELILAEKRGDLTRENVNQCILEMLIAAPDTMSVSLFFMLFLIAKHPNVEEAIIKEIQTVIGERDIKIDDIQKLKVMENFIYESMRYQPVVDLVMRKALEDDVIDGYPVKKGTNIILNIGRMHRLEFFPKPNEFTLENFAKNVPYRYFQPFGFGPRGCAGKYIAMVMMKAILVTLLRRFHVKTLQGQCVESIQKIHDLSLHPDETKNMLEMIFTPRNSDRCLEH

[7] = qHTS assay to identify small molecule antagonists of the estrogen receptor alpha (ER-alpha) signaling pathway using the BG1 cell line (AID 743080; calls by dose curve;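 further: BG1 cells stimulated with 17beta-estradiol alongside compound; series mostly up to about 70 µM; nearly all actives have a fitted effect of over 25% in size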)
Outline: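 Endogenous full-length ER-alpha in BG1-Luc-4E2 cells drives a stably integrated 4×ERE luciferase gene; compounds were tested against 17beta-estradiol over 21.5 h, with luminescence and multiplexed viability fluorescence recorded.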

[8] = test system: thyroid hormone receptor (rat, GH3 cells); test: qHTS assay to identify small molecule agonists of the thyroid receptor (TR) signaling pathway (AID 743066; calls by dose curve; further: potency means the concentration at half of the fitted maximal effect)
[9] = qHTS assay to identify small molecule antagonists of the thyroid receptor (TR) signaling pathway (AID 743065); further: nearly all actives have a fitted effect of over 55% in size; further: potency means the concentration at half of the fitted maximal effect
Outline: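 GH3.TRE-Luc rat pituitary cells (two TREs driving luciferase) were dosed with compound, then stimulated with 1 nM T3 (final) for 23.5 h at 37 C. ONE-Glo luminescence was the read-out, with CellTiter-Fluor fluorescence as the cytotoxicity counter-screen.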

Measured: Potency

CN1[C@@H]2CC[C@H]1CC(NC(=O)n1c(=O)[nH]c3ccccc31)C2 (some centres not stated)
inactive: [1] | [2] | [3] | [4] | [5] | [6] | Aromatase (Homo sapiens)

Nc1[nH]c(=O)ncc1F
inactive: [2] | [3] | [4] | [5] | [7] | [6] | Aromatase (Homo sapiens)

CN(C)C(=O)C(CCN1CCC(O)(c2ccc(Cl)cc2)CC1)(c1ccccc1)c1ccccc1
active: [1] 8.41 µM | Aromatase (Homo sapiens) 26.6 µM
inactive: [4]

Oc1ccc2c(c1)OC[C@@H](N1CCC(O)(c3ccc(F)cc3)CC1)[C@H]2O
inactive: [1] | [3] | [4] | [6] | Aromatase (Homo sapiens)
active: [5] 9.44 µM

Cc1ccccc1C(=O)O
inactive: [8] | [3] | [6] | Aromatase (Homo sapiens)

O=C(O)Cc1cc(I)c(Oc2cc(I)c(O)c(I)c2)c(I)c1
inactive: [3] | [4] | [6] | Aromatase (Homo sapiens)
active: [8] 0.003 µM | [2] 15.2 µM [inconclusive]

O=C(O)/C=C/c1ccc(Cn2ccnc2)cc1
inactive: [1] | [3] | [6] | Aromatase (Homo sapiens)

Cn1ccc2cc3c(cc21)CCN3C(=O)Nc1cccnc1
active: [5] 5.31 µM
inactive: [9] | [8] | [3] | [6] | Aromatase (Homo sapiens)

CSc1nc(NC2CC2)nc(NC(C)(C)C)n1
inactive: [8] | [3] | [6] | Aromatase (Homo sapiens)

CCCCOCC(C)OCC(C)O (configuration not stated)
inactive: [9] | [8] | [2] | [3] | [4] | [5] | [7] | [6] | Aromatase (Homo sapiens)

CO
inactive: [9] | [8] | [3] | [6] | Aromatase (Homo sapiens)

COC(=O)C1=C(C)NC(C)=C(C(=O)OCC(C)=O)C1c1ccccc1[N+](=O)[O-] (configuration not stated)
active: [1] 8.41 µM | Aromatase (Homo sapiens) 26.6 µM
inactive: [3] | [4] | [5]

CC(C)(C)N(CCO)CCO
inactive: [9] | [8] | [2] | [3] | [4] | [5] | [7] | [6] | Aromatase (Homo sapiens)

NC1CCN(c2cccc(Cl)n2)CC1
inactive: [8] | [3] | Aromatase (Homo sapiens)

CCCCCCC(CCCCCCCCCCC(=O)OCC(COC(C)=O)OC(C)=O)OC(C)=O (configuration not stated)
inactive: [9] | [8] | [2] | [3] | [4] | [5] | [7] | [6] | Aromatase (Homo sapiens)

Nc1ccn(C2CO[C@H](CO)O2)c(=O)n1 (some centres not stated)
inactive: [9] | [8] | [2] | [3] | [4] | [5] | [7] | [6] | Aromatase (Homo sapiens)

C=C(C)C(=O)NCCCN(C)C
inactive: [1] | [3] | [6] | Aromatase (Homo sapiens)

CC(=O)NC(Cc1ccccc1)C(=O)O (configuration not stated)
inactive: [9] | [8] | [2] | [3] | [4] | [5] | [7] | [6] | Aromatase (Homo sapiens)

CCCCCCCCCCCCCCCCCCOCC(O)CO (configuration not stated)
inactive: [1] | [3] | [5] | [6] | Aromatase (Homo sapiens)

Cc1ccccc1Br
inactive: [1] | [3] | [6] | Aromatase (Homo sapiens)

Nc1nc(F)nc2c1ncn2[C@@H]1O[C@H](CO)[C@@H](O)[C@@H]1O
active: [9] 18.8 µM
inactive: [8] | [2] | [3] | [4] | [5] | [7] | [6] | Aromatase (Homo sapiens)

CCC(=O)c1cccc(Cl)c1
inactive: [8] | [3] | [6] | Aromatase (Homo sapiens)

c1ccc2cnncc2c1
inactive: [8] | [2] | [3] | [4] | [5] | [6] | Aromatase (Homo sapiens)

CC(C)(O)C(=O)c1ccc(OCCO)cc1
inactive: [9] | [8] | [2] | [4] | [5] | [7] | [6] | Aromatase (Homo sapiens)

CCOC(=O)[C@H](CCc1ccccc1)N[C@@H](C)C(=O)N1CCC[C@H]1C(=O)O
inactive: [8] | [3] | [6] | Aromatase (Homo sapiens)

CO[Si](OC)(OC)OC
inactive: [8] | [3] | [6] | Aromatase (Homo sapiens)

CC(=O)c1ccc(C)cc1
inactive: [2] | [3] | [4] | [5] | [6] | Aromatase (Homo sapiens)

COc1ccc(NC(C)=O)cc1
inactive: [9] | [8] | [6] | Aromatase (Homo sapiens)

CN(C)CCOC(c1ccc(Cl)cc1)c1ccccn1 (configuration not stated)
inactive: [8] | [2] | [3] | [4] | [5] | [7] | [6]

CN(C)CCn1nnnc1SCC1=C(C(=O)O)N2C(=O)[C@@H](NC(=O)Cc3csc(N)n3)[C@H]2SC1
inactive: [9] | [8] | [6] | Aromatase (Homo sapiens)

O=[N+]([O-])c1ccc(CCO)cc1
inactive: [9] | [8] | [2] | [3] | [4] | [5] | [6] | Aromatase (Homo sapiens)

CCCC(C)CO (configuration not stated)
inactive: [9] | [8] | [3] | [6] | Aromatase (Homo sapiens)

CCCCCCC(=O)OCC
inactive: [9] | [8] | [2] | [3] | [4] | [7] | [6] | Aromatase (Homo sapiens)

CCCCCCOC(=O)CC(CC(=O)OCCCCCC)(OC(=O)CCC)C(=O)OCCCCCC
inactive: [9] | [8] | [2] | [3] | [4] | [5] | [6] | Aromatase (Homo sapiens)

COc1ccc(COC=O)cc1
inactive: [9] | [8] | [2] | [3] | [4] | [5] | [7] | [6] | Aromatase (Homo sapiens)

C1C2OC2C2C1C1CC2C2OC12 (configuration not stated)
inactive: [8] | [3] | [6] | Aromatase (Homo sapiens)
